# Screening results: PubChem, several laboratories
# Hits are enriched below; roughly 2.8% of the tested compounds scored in any of these assays.
# HSP90 refold inh = HSP90 inhibitors, primary screen, cell lysate, luminescence. Heat shock protein HSP 90 (rabbit reticulocyte lysate; luciferase refolding). Rabbit reticulocyte lysate, luciferase refolding luminescence, 3 h. inhibition, % at 5.6 µM. 290,000 tested, 0.91% active;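 active = inhibition above the screen-wide mean plus 3 SD, computed separately per campaign, cut at about 16% in these data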;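 also: 0% = DMSO wells and 100% = 60 µM geldanamycin wells; inhibitors lower the luminescence because luciferase stays unfolded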
# SENP7 block = SENP7 protease inhibitors, primary screen, biochemical, luminescence, uHTS; recombinant SENP7, Z-RLRGG-aminoluciferin luminescence, 40 min; Sentrin-specific protease 7 (Homo sapiens), Q9BQF6; 330,000 tested, 1.5% active; inhibition, % at 5 µM;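 active = inhibition above about 50% at the single test dose, limit read from the data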;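 also: plate controls were DMSO with enzyme for no effect and no enzyme buffer wells for full effect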
# Target sequence (Q9BQF6 706-1050 limits assumed): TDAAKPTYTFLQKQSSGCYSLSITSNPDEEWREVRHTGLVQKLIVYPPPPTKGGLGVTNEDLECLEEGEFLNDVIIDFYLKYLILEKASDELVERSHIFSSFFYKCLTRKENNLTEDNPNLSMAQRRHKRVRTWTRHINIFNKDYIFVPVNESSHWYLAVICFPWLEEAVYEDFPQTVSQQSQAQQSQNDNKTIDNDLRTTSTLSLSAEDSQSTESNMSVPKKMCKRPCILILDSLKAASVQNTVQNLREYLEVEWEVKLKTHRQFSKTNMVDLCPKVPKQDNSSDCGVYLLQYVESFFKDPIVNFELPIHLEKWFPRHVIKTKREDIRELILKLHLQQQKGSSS
# SENP6 inh = SENP6 protease inhibitors, primary screen, biochemical, luminescence, uHTS. 330,000 tested, 1.8% active. Sentrin-specific protease 6 (Homo sapiens), Q9GZR1. inhibition, % at 10 µM. Recombinant SENP6 catalytic domain, aminoluciferin luminescence;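 active = inhibition above about 50% at the single tested dose, limit read from the data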;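 also: plate controls were DMSO wells with enzyme for no effect and DMSO wells lacking enzyme for full effect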
# SENP8 block-1 = SENP8 protease inhibitors, primary screen, biochemical, luminescence. inhibition, % at 10 µM. 330,000 tested, 1.2% active. purified SENP8, Z-RLRGG-aminoluciferin cleavage. Sentrin-specific protease 8 (Homo sapiens), Q96LD8; in the data active = inhibition above about 50%
# Target sequence (Q96LD8 whole entry, looked up): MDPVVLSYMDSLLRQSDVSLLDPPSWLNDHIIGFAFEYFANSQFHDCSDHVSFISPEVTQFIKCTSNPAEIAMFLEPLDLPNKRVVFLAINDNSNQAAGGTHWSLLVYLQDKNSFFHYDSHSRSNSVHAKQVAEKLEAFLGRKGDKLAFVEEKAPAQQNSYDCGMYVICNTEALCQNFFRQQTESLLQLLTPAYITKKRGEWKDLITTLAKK
# SENP8 block-2 = human SENP8 protease inhibitors, primary screen, biochemical, fluorescence, Nedd8 protein substrate, uHTS. 360,000 tested, 0.64% active. inhibition, % at 20 µM. recombinant SENP8. Sentrin-specific protease 8 (Homo sapiens), Q96LD8; in the data active = inhibition mostly above about 40%, no sharp cut-off; inactive = mostly below about 27%
# SENP8 conf = SENP8 protease inhibitors, retest, confirmation, biochemical, luminescence, single concentration; shares compounds with SENP7 block; Recombinant SENP8, Z-RLRGG-aminoluciferin luminescence, 60 min; inhibition, % at 12.5 µM; 6,200 tested, 40% active; AID 488912, 2010;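 active = mean inhibition across replicates above about 50%, limit read from the data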
# SENP6 conf = SENP6 protease inhibitors, confirmation, biochemical, luminescence, single concentration | inhibition, % at 12.5 µM | 6,200 tested, 58% active | shares compounds with SENP7 block | AID 488915, 2010 | recombinant SENP6, Z-RLRGG-aminoluciferin luminescence
# SENP7 conf = SENP7 protease inhibitors, retest, confirmation, biochemical, luminescence, single concentration. shares compounds with SENP7 block. recombinant SENP7, Z-RLRGG-aminoluciferin luminescence, 40 min. inhibition, % at 12.5 µM. 6,200 tested, 69% active. AID 488917, 2010
# Casp3 SENP sel = caspase-3 protease inhibitors, confirmation, selectivity assay for SENP inhibitor project, biochemical, single concentration; shares compounds with SENP7 block; purified caspase-3, Z-DEVD-aminoluciferin luminescence, 60 min; inhibition, % at 12.5 µM; 6,200 tested, 60% active;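 active = mean inhibition above about 50%, limit read from the data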;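 also: plate controls were enzyme with DMSO for no effect and wells without caspase-3 for full effect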
# Luc interf = counter-screen for SENP inhibitors: luminescence interference; shares compounds with SENP7 block; Pre-incubated SENP8/Z-RLRGG-aminoluciferin, luciferase luminescence interference; inhibition, % at 12.5 µM; 6,200 tested, 39% active; AID 488919;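 active = mean inhibition above about 50% when retested at one dose, limit read from the data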;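 also: plate controls were DMSO wells with completed reaction for no effect and substrate without enzyme for full effect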
# * marks the source's active call; other numbers are inactive results; x = no result given.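 The calls were made as follows, unless noted: active = mean inhibition above about 50% in the one-dose retest (limit read from the data); inactive = the rest.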
SMILES,HSP90 refold inh,SENP7 block,SENP6 inh,SENP8 block-1,SENP8 block-2,SENP8 conf,SENP6 conf,SENP7 conf,Casp3 SENP sel,Luc interf
CCOc1ccccc1NC(=O)Cn1c(=O)n(-c2ccccc2)c(=O)c2oc3ccccc3c21,3,-9,-26,-9,-2,x,x,x,x,x
Cc1cnc(C(=O)OCc2ccc(COC(=O)c3cnc(C)cn3)cc2)cn1,4,-4,3,-3,0,x,x,x,x,x
COc1ccc(Cn2nnnc2CN2CCC(O)(c3ccccc3F)CC2)cc1,2,-7,-20,1,11,x,x,x,x,x
CC(=O)CSc1nc2ccccc2o1,4,-11,1,-11,26,x,x,x,x,x
Fc1cccc(NC(=S)Nc2cccc3ccccc23)c1,5,29,57*,28,-393,-22,-16,-9,-11,-5
O=C(Nc1ccc2c(c1)OCCO2)c1cnc2ccccn2c1=O,-3,6,57*,29,12,11,-1,10,39,6
Cc1cccc(-n2ncc3c(N4CCC(C)CC4)ncnc32)c1,-1,38,61*,54*,5,60*,59*,83*,47,37
CCOC(=O)c1cc(NC(=O)Nc2cc(C)ccn2)c(C)nc1C,4,-3,3,1,4,x,x,x,x,x
CC(=O)c1ccc(Nc2nc3ccc(C)cc3n3cnnc23)cc1,1,3,-12,5,-297,x,x,x,x,x
O=C(Nc1ccc2c(c1)CCC2)c1cc2ccccc2o1,4,68*,77*,45,7,61*,65*,87*,48,58*
NC(=O)c1ccc(-c2noc(-c3ccccc3F)n2)cc1,x,77*,74*,66*,16,36,63*,77*,69*,20
CCOc1ccccc1NC(=O)Nc1ccc(OC)nc1,-3,x,x,x,20,x,x,x,x,x
Cc1ccccc1Oc1ccc(-c2nc(N)nc(N)n2)cc1,4,-3,-11,0,13,x,x,x,x,x
O=C(/C=C/Nc1ccc(Br)cn1)c1cccc(OC(F)F)c1,x,62*,40,49,-263,15,31,34,17,1
Cc1ccc(C(=O)NCC(=O)OCC(=O)c2cc(C)n(Cc3ccco3)c2C)cc1,5,-1,-4,11,8,x,x,x,x,x
Cc1nc2ccccc2c(=O)n1NC(=O)COc1ccccc1,-2,57*,-9,-7,6,9,6,13,7,5
CC(=O)Nc1ccc(-c2csc(Nc3ncccn3)n2)cc1,-6,18,1,-8,8,x,x,x,x,x
Cc1ccnc(N/C=C/C(=O)c2ccc(Br)cc2)c1,9,96*,88*,87*,-202,26,40,60*,54*,18
Cc1c(C=O)c(=O)n(-c2ccccc2)n1C,-3,-6,-13,-8,5,x,x,x,x,x
O=S(=O)(c1ccccc1)n1ccc(-c2cnc(-c3ccccc3)s2)n1,-3,-5,0,-9,-300,x,x,x,x,x
O=C(C1=C[C@@H](c2ccc3c(c2)OCO3)C[C@@H](OCCCCO)O1)N1CCOCC1,6,-2,-4,-8,-130,x,x,x,x,x
c1ccc(-c2cnc(-c3ccccc3)nc2)cc1,-5,90*,73*,62*,3,11,17,7,9,8
Cc1c(C(=O)NCc2ccc(F)cc2)sc(=O)n1Cc1ccccc1,x,x,x,x,-9,x,x,x,x,x
Nc1nc(Nc2ccccc2)nc2ccccc12,11,97*,94*,91*,18,97*,98*,103*,97*,96*
COc1cc(/C=C/c2ccc3cccc(O)c3n2)c(Br)cc1O,-2,77*,84*,87*,-219,63*,86*,100*,55*,10
SMILES,HSP90 refold inh,SENP7 block,SENP6 inh,SENP8 block-1,SENP8 block-2,SENP8 conf,SENP6 conf,SENP7 conf,Casp3 SENP sel,Luc interf
O=C1C(=O)c2ccccc2C(O)=C1CCCCl,9,8,55*,26,21,53*,66*,13,8,1
CCCCNc1nc(N)nc(-c2cc(Cl)ccc2O)n1,-2,54*,70*,41,-432,-10,56*,86*,26,6
COC(=O)c1ccc2nc(-c3ccc(S(C)(=O)=O)cc3)cn2c1,1,-3,-32,-15,-445,x,x,x,x,x
COc1ccc(C#Cc2ccc3c(=O)c4ccccc4n(C)c3c2)cc1,-3,-13,-8,-9,x,x,x,x,x,x
C=CCNC1=C(Cl)C(=O)c2ccccc2C1=O,4,17,59*,21,72*,20,50*,19,31,9
CS(=O)(=O)N1N=C(c2ccc(Br)cc2)CC1c1cccs1 (stereo unspecified),0,34,61*,40,25,8,9,83*,56*,6
COc1cccc(CN2CCN(Cc3nc(-c4cccc(F)c4F)oc3C)CC2=O)c1,1,4,-2,8,-3,x,x,x,x,x
Cc1nc(NC(=O)c2cccnc2Cl)sc1C,x,49,54*,32,-10,36,37,75*,80*,60*
O=[N+]([O-])c1cccc(C=Nc2cccc3ccccc23)c1O,13,43,88*,85*,-280,11,39,4,1,-1
CCn1c2ccccc2c2cc(NC(=O)CSc3nnc(-c4cccc(Cl)c4)o3)ccc21,2,1,-5,10,7,x,x,x,x,x
COc1cccc(/C=N/NC(=O)c2cccs2)c1,5,62*,55*,34,1,54*,50*,84*,71*,64*
NNC(=O)c1cncn1-c1ccc(F)cc1,-2,-2,-7,1,3,x,x,x,x,x
Oc1cc(O)cc(/C=C/c2ccc(O)c(O)c2)c1,x,45,65*,44,-384,63*,71*,83*,63*,73*
